Source: PubChem BioAssay (EPA / NIEHS)
Inconclusive results are not listed. Active and inactive are the calls of the source. Rule for the calls, unless noted: active = hit-call score of the fitted dose curve at least 0.9, where 1 is the maximum; inconclusive = response in the unintended direction; inactive = score below 0.9.

What was measured:
[1] = biological target: Estrogen receptor beta (Homo sapiens) (UniProt Q92731); test: OT_ER_ERbERb_1440: Odyssey Thera (OT) 24-hour HEK293T Protein-Complementation Assay for Estrogen Receptor-beta/-beta Homodimer (AID 2283380);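 note: scored as signal increase over DMSO baseline for both agonists and antagonists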
Method in brief: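 HEK293T cells stably expressing ER beta LBD (aa 310-547) homodimer fragment-complementation reporter, dosed 24 h. Cells formaldehyde-fixed, Draq5-stained; gain in nuclear (agonist) or nuclear plus cytoplasmic (antagonist) fluorescence versus DMSO read by laser scanning cytometry.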

[2] = biological target: Estrogen receptor (Homo sapiens) (UniProt P03372); test: OT_ERa_GFPERaERE_0480: Odyssey Thera (OT) 8-hour HeLa Transcription Induction Assay for Estrogen Receptor (AID 2283381; active = hit-call score of the fitted dose curve at least 0.9, where 1 is the maximum; inactive = score below 0.9)
Method in brief: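 Fluorescence microscopy with high-content image analysis measures ERE-driven GFP induction in HeLa cells at 8 h post-dose. Increases fitted against DMSO baseline.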

[3] = biological target: Estrogen receptor (Homo sapiens) (UniProt P03372); test: OT_ERa_GFPERaERE_0120: Odyssey Thera (OT) 2-hour HeLa Transcription Induction Assay for Estrogen Receptor (AID 2283382)
Method in brief: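 Fluorescence-microscopy images of the GFP-ERα/ERE reporter, scored by high-content image algorithms, give the readout. HeLa exposure lasted 2 h, and only signal increase over DMSO was fitted.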

[4] = biological target: Bile acid receptor (Homo sapiens) (UniProt Q96RI1); test: OT_FXR_FXRSRC1_0480: Odyssey Thera (OT) 8-hour HEK293T Protein-Complementation Assay for Farnesoid X receptor/SRC-1 Co-activator (AID 2283383)
Method in brief: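 Binding of FXR to coactivator SRC-1 was read as fluorescence from a reconstituted split reporter in HEK293T cells, 8 h after chemical addition. Only increases in signal versus DMSO were fit.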

[5] = biological target: Peroxisome proliferator-activated receptor gamma (Homo sapiens) (UniProt P37231); test: NVS_NR_hPPARg: NovaScreen (NVS) Nuclear Receptor Binding Assay for human Peroxisome Proliferator-activated Receptor gamma (PPARg) (AID 2283370)
Method in brief: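 Chemicals were tested first in duplicate at 25 uM, then in concentration series if active. Binding to cell-free PPARg protein was measured by fluorescence polarization after 2 h, with loss of signal scored against DMSO.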

[6] = biological target: Bile acid receptor (Homo sapiens) (UniProt Q96RI1); test: OT_FXR_FXRSRC1_1440: Odyssey Thera (OT) 24-hour HEK293T Protein-Complementation Assay for Farnesoid X receptor/SRC-1 Co-activator (AID 2283384)
Method in brief: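 Protein-fragment complementation: FXR and SRC-1 fused to reporter fragments that reassemble on interaction, read by fluorescence intensity. Human HEK293T cells measured 24 h post-dose; positive-direction fit versus DMSO.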

[7] = biological target: Retinoic acid receptor RXR-alpha (Homo sapiens) (UniProt P19793); test: OT_NURR1_NURR1RXRa_0480: Odyssey Thera (OT) 8-hour HEK293T Protein Complementation Assay for Nurr1/retinoid X receptor (RXR) (AID 2283385)
Method in brief: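 Interaction of Nurr1 with RXRα read as reconstituted reporter fluorescence in a HEK293T fragment-complementation system, 8 h post-treatment; increase over DMSO baseline analysed.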

[8] = biological target: Agonist Androgen Response Element (ARE), AR (gene 367) (UniProt P10275); test: OT_AR_ARELUC_AG_1440: Odyssey Thera (OT) 24-hour CHO-K1 Luciferase Assay for Agonist Androgen Response Element (ARE) (AID 2283379)
Method in brief: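 Gain-of-signal reporter endpoint: cells (CHO-K1, hamster) are treated 24 h, luciferin/ATP reagent added, and luminescence compared with DMSO baseline.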

[9] = biological target: human Dopamine Transporter (DAT), SLC6A3 (gene 6531) (UniProt Q01959); test: NVS_TR_hDAT: NovaScreen (NVS) Transporter Assay for human Dopamine Transporter (DAT) (AID 2283374);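 note: activity means loss of bound radioligand signal relative to DMSO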
Method in brief: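 hDAT membranes + tritiated/iodinated radioligand, competitive displacement; 1 h; filter scintillation readout. Single conc 25 uM (duplicate), then conc-response for actives. DMSO = negative control.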

[10] = biological target: mouse Estrogen Receptor alpha (Era), Esr1 (gene 13982) (UniProt P19785); test: NVS_NR_mERa: NovaScreen (NVS) Nuclear Receptor Binding Assay for mouse Estrogen Receptor alpha (Era) (AID 2283378);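 note: hit means loss of bound radioligand signal relative to DMSO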
Method in brief: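 Extracted mouse Era incubated with tritiated or iodinated radioligand plus test chemical, 18 h. Bound fraction separated on filters, counted by scintillation. DMSO = negative control/baseline; duplicate single-point at 25 uM, then concentration-response follow-up.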

[11] = biological target: human Norepinephrine Transporter (NET), SLC6A2 (gene 6530) (UniProt P23975); test: NVS_TR_hNET: NovaScreen (NVS) Transporter Assay for human Norepinephrine Transporter (NET) (AID 2283377);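 note: cell-free membrane protein extracted from CHO cells expressing human NET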;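 for AC50: displacement of radioligand from human NET seen as loss of scintillation signal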
Method in brief: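 CHO cell extracts expressing the transporter; tritiated or iodinated tracer displaced competitively; filtration plus scintillation readout at 1 h. Single-point duplicates at 25 uM, concentration series for follow-up; activity = signal drop relative to DMSO.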

Measured: AC50

Sequence of mouse Estrogen Receptor alpha (Era), Esr1 (gene 13982) (P19785 whole entry, looked up): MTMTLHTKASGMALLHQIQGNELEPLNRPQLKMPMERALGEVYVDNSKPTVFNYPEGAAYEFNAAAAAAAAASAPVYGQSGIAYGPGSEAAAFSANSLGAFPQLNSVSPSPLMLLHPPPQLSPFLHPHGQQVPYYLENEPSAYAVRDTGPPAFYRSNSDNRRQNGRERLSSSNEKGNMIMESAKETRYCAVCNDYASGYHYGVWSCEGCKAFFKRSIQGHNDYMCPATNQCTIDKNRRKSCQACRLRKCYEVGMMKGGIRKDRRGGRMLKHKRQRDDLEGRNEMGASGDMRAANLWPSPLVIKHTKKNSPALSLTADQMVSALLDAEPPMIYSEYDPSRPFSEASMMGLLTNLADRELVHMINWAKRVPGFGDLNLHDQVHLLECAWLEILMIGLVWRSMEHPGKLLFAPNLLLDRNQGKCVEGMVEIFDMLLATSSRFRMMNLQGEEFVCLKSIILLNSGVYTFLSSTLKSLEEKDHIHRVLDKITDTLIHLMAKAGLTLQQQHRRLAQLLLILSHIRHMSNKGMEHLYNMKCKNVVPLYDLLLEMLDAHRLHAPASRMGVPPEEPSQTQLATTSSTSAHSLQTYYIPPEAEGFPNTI
Sequence of human Norepinephrine Transporter (NET), SLC6A2 (gene 6530) (P23975 whole entry, looked up): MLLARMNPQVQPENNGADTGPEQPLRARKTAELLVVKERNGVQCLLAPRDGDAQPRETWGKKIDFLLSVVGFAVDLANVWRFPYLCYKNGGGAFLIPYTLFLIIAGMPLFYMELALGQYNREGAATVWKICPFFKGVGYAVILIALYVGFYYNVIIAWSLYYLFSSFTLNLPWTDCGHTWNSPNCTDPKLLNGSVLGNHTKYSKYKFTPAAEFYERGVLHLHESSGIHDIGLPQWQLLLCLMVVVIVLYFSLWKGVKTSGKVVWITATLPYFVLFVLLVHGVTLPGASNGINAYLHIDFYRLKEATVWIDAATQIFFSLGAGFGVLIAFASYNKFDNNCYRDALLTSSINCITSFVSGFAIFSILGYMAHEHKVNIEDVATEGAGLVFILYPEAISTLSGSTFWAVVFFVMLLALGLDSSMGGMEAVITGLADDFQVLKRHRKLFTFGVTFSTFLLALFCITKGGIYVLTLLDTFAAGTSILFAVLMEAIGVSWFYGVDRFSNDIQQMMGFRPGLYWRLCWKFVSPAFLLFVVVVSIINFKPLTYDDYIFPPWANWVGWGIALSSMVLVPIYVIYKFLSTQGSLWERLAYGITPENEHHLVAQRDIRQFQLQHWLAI
Sequence of Retinoic acid receptor RXR-alpha (Homo sapiens) (P19793 whole entry, looked up, the tested form may be a part): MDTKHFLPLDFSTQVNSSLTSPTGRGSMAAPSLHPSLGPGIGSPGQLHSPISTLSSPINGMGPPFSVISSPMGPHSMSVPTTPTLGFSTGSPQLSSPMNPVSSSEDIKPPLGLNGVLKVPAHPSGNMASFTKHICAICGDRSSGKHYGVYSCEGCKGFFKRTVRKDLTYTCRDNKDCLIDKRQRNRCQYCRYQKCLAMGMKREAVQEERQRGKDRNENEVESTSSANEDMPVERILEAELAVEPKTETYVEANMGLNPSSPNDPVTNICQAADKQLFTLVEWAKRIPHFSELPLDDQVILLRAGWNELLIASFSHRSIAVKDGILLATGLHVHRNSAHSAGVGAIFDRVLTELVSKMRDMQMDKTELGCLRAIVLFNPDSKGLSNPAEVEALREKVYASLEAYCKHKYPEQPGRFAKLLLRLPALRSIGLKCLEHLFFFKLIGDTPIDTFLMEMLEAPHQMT
Sequence of Bile acid receptor (Homo sapiens) (Q96RI1 whole entry, looked up, the tested form may be a part): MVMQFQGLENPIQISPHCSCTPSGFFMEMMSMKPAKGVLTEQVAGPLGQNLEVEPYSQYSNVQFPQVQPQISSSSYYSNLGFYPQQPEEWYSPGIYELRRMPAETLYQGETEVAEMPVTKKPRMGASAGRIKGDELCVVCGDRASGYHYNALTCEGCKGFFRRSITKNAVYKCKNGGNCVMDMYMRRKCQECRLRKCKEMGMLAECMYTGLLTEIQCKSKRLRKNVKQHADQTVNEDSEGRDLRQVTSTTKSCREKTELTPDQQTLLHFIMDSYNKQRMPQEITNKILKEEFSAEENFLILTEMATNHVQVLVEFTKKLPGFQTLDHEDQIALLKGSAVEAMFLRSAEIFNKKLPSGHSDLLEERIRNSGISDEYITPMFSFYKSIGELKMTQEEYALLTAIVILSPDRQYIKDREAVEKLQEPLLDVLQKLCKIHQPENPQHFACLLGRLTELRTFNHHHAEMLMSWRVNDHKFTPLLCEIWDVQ
Sequence of Estrogen receptor beta (Homo sapiens) (Q92731 whole entry, looked up, the tested form may be a part): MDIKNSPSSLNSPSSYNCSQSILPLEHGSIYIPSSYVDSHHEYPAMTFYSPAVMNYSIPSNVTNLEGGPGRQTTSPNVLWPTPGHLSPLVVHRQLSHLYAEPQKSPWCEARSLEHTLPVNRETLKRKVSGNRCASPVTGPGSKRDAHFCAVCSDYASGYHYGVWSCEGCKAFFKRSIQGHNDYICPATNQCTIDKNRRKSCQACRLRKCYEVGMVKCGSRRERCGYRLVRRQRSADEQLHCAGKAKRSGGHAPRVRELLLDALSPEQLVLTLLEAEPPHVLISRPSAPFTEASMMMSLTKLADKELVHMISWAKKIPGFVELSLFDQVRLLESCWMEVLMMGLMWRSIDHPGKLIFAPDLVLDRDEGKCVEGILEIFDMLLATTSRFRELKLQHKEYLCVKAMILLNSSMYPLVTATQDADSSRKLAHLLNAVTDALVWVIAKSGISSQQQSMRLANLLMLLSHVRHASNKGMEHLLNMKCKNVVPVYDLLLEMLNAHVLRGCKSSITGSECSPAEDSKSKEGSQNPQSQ
Sequence of Estrogen receptor (Homo sapiens) (P03372 whole entry, looked up): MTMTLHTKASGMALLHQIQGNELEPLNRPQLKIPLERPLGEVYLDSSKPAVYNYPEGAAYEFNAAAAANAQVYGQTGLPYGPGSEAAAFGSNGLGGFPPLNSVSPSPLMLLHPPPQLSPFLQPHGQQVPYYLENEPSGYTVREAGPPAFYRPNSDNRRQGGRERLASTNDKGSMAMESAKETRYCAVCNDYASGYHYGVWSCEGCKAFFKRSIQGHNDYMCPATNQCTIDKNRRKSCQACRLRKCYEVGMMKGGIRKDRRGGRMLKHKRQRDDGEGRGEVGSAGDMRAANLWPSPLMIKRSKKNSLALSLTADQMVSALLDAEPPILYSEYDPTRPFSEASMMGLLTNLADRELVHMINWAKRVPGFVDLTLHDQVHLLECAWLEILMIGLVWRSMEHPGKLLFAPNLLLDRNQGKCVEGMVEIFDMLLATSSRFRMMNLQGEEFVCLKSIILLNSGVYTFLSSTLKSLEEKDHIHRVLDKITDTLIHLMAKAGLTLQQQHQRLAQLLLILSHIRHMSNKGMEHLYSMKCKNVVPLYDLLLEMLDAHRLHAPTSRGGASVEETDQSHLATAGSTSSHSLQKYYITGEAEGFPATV
Sequence of Peroxisome proliferator-activated receptor gamma (Homo sapiens) (P37231 whole entry, looked up): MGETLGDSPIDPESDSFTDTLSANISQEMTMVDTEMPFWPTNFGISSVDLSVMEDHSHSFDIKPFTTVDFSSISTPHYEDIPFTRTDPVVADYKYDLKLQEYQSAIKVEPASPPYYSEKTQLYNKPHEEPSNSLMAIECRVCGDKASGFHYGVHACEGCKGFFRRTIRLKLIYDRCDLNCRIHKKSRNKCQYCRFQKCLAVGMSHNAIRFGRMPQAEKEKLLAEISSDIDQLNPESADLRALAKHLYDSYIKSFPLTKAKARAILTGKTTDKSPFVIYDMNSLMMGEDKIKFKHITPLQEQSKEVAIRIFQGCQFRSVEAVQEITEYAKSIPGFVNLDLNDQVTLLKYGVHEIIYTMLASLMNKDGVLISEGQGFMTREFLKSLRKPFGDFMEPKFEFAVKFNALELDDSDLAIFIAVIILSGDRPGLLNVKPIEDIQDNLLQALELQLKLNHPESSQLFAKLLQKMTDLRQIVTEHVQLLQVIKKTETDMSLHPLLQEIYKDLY
Sequence of Agonist Androgen Response Element (ARE), AR (gene 367) (P10275 whole entry, looked up): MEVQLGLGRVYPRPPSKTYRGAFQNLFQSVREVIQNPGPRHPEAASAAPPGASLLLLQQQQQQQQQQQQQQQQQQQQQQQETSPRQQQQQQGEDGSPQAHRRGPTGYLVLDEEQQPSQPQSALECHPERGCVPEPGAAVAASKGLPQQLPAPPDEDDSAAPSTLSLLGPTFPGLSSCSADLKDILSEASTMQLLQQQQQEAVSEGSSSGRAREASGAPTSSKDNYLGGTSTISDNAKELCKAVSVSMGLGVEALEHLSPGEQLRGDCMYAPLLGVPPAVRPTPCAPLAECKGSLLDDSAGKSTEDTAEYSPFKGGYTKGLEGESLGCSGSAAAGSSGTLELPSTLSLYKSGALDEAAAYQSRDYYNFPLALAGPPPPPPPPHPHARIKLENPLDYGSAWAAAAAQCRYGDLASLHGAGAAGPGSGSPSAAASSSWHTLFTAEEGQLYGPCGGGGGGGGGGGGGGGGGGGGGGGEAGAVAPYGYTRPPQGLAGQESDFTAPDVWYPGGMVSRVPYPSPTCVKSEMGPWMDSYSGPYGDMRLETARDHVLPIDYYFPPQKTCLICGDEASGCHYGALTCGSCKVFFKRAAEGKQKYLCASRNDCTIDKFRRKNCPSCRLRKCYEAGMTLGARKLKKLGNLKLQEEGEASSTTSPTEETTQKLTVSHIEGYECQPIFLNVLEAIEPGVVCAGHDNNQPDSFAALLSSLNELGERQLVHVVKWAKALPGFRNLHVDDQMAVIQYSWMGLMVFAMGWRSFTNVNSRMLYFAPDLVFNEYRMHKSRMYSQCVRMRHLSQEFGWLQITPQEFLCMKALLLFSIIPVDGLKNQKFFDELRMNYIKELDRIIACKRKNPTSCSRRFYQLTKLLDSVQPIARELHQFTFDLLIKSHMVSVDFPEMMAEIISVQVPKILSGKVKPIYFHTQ

N#Cc1ccc(N(CC(N)=O)CC(F)(F)F)cc1C(F)(F)F
inactive: [1] | [2] | [3] | [4]

O=S(=O)(O)C(F)(F)C(F)(F)C(F)(F)C(F)(F)C(F)(F)C(F)(F)F
inactive: [5] | [2] | [3] | [6] | [7]

Cc1ccccc1[N+](=O)[O-]
inactive: [1] | [2] | [3] | [7]

CN(C)c1nc(=O)n(C2CCCCC2)c(=O)n1C
inactive: [1] | [2] | [3] | [4] | [6] | [7]

CCOP(=S)(OCC)SCSC(C)(C)C
inactive: [2] | [3] | [7]

O=C(NC(=O)c1c(F)cccc1F)Nc1cc(Cl)c(OC(F)(F)C(F)F)c(Cl)c1
inactive: [8] | [1] | [2] | [3] | [7]

O=C(O)C(F)(F)C(F)(F)C(F)(F)C(F)(F)C(F)(F)F
inactive: [1] | [2] | [3] | [7]

Clc1ccc(Cl)cc1
inactive: [1] | [2] | [3] | [7]

c1cc2ccc3cccc4ccc(c1)c2c34
inactive: [8] | [2] | [3] | [4] | [6] | [7]

CCCCCCOC(=O)c1ccccc1C(=O)OCCCCCC
inactive: [9] | [10] | [2] | [3] | [7]

Cc1ccc(O)c(C)c1
active: [11] 11.5 µM
inactive: [1] | [2] | [3] | [7]

CN(C)CCO
inactive: [1] | [2] | [3] | [7]

C=CC(=O)NCNC(=O)C=C
inactive: [10] | [1] | [2] | [3] | [7]

C=CC(N)=O
inactive: [2] | [3] | [7]

c1ccc(-c2ccccc2)cc1
inactive: [11] | [1] | [2] | [3] | [4]

Cc1ccccc1O
inactive: [1] | [2] | [3] | [7]

CCSC(=O)N(CC)C1CCCCC1
inactive: [2] | [3] | [4] | [6] | [7]

O=C(NC(=O)c1cc(F)c(F)cc1Cl)Nc1cc(F)ccc1N1CCC(C(=O)O)CC1
inactive: [5] | [2] | [3] | [7]

CCOCCOC(C)=O
inactive: [10] | [2] | [3] | [7]

Sc1ccccc1
inactive: [2] | [3]

CC#Cc1cc(C)nc(Nc2ccccc2)n1
inactive: [11] | [1] | [2] | [3] | [7]

Clc1ccc(C(Cl)(Cl)Cl)cc1
inactive: [2] | [3] | [4] | [6] | [7]

O=S(=O)(O)C(F)(F)C(F)(F)C(F)(F)C(F)(F)F
inactive: [1] | [2] | [3] | [7]

Cc1cc(O)ccc1Cl
active: [1] 52.5 µM | [6] 34.7 µM
inactive: [10] | [3] | [4] | [7]
